Bioassay records (PubChem)
The list is not random: actives were taken first. Their share in the collection is about 10%.
Gal4-VP16 FLuc: counter-screen for ROR gamma inhibitors: Gal4-VP16 reporter; hit rate 3.5% among 310,000; Drosophila S2 Gal4-VP16 UAS-luciferase, luminescence, 20 h; Potency, µM (doses to about 53.6 µM), for the others: at the highest dose activity, negative = inhibition, actives largely listed as inhibitors; AID 2546;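 further: Gal4-VP16 expression switched on by copper sulfate through the metallothionein promoter; on the % scale 0 is the no-effect control and ±100 the full control effect; nearly all actives have a fitted effect of over 50% in size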
KB-V1 MDR tox: KB-V1 MDR subline cytotoxicity | Potency, µM (doses to about 46.1 µM), most hits filed as cytotoxic | hit rate 3.4% among 400,000 | KB-V1 MDR cells viability, CellTiter-Glo, 72 h; further: on the % scale 0 is the no-effect control and ±100 the full control effect; nearly all actives have a fitted effect of over 60% in size
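KB-V1, DMEM (no phenol red) + 10% FBS; cpd pin-transferred, titration series; 72 h, 37 degrees C; CellTiter-Glo, luminescence. Data normalized, curve-fit.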
SW480 rerep: induces DNA re-replication in SW480 colon adenocarcinoma cells. SW480 DNA re-replication, Hoechst DNA content imaging, 48 h. Potency, µM (top dose mostly 46.1 µM), inactives show at the top dose re-replication activation, most hits filed as activators. hit rate 1.8% among 340,000. AID 624297; further: % of control where 0% means no effect; nearly all actives have a fitted effect of over 55% in size
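Quantitative HTS format with DMSO vehicle controls; 48 hr drug incubation at 37 C, then 40 min Hoechst staining and scanning imager measurement at 405 nm excitation.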
KB-3-1 tox: KB-3-1 parental cell cytotoxicity. AID 1347075. Potency, µM (series often up to 46.1 µM), usual class: cytotoxic. hit rate 1.4% among 400,000. KB-3-1 viability, CellTiter-Glo ATP luminescence, 72 h; further: on the % scale 0 is the no-effect control and ±100 the full control effect; nearly all actives have a fitted effect of over 60% in size
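Luminescent ATP read-out (CellTiter-Glo) measures survival of drug-naive KB-3-1 cells after 72 h compound exposure at 37 °C. Titration series was screened from lowest to highest concentration, with DMSO vehicle plates as background controls.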
RORg inh: inhibitors of mouse ROR gamma transcriptional activity. P51450. Drosophila S2 Gal4-RORgamma UAS-luciferase reporter, 20 h. Potency, µM (highest dose often 53.6 µM), for inactives: at the top dose activity change, negative = inhibition, actives largely listed as inhibitors. hit rate 5.4% among 310,000. AID 2551; further: on the % scale 0 is the no-effect control and ±100 the full control effect; nearly all actives have a fitted effect of over 60% in size
Target sequence (P51450 whole entry, looked up, the tested form may be a part): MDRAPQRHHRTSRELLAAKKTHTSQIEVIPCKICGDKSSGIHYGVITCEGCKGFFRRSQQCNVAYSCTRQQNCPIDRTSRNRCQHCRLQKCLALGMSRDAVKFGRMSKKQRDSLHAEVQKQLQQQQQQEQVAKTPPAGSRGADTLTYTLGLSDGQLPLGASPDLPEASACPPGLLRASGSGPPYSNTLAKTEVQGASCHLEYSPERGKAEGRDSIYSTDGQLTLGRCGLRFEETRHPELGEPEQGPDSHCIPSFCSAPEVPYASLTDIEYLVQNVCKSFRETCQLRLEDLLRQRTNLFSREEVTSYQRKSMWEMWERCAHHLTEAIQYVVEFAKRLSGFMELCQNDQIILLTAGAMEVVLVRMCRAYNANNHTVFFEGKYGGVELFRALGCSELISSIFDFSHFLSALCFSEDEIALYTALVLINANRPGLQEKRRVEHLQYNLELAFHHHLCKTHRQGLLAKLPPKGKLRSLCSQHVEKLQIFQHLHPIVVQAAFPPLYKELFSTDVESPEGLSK
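Stable Schneider cell line, Gal4 DNA-binding domain fused to ROR gamma, UAS-luciferase. Cmpd 1 hr RT → CuSO4 700 uM final → 20 hr RT → luciferase reagent 10 min → luminescence.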
MCF10A rerep: DNA re-replication induction in MCF 10a cells; AID 624296; MCF 10A DNA re-replication, Hoechst nuclear intensity, 48 h; hit rate 2.9% among 350,000; Potency, µM (titrated, usually from 46.1 µM), without a hit: at the top dose activity, positive = re-replication, most hits filed as activators; further: % of control where 0% means no effect; nearly all actives have a fitted effect of over 50% in size
The depositor's hits bear a star; i = inactive; ? = inconclusive; . = no result given; ! = a repeat was not active; [ ] = another dose, or the depositor's remark. The call rests on the fitted dose curve; in most records, active means well fitted curve in the direction sought with a large enough effect; inconclusive means small, poorly fitted or top-dose-only effect, or another doubt; inactive means no such curve, though single readings can be large; an effect the other way counts as inactive or inconclusive. Potency means the concentration at half of the fitted maximal effect.

SMILES | Gal4-VP16 FLuc | KB-V1 MDR tox | SW480 rerep | KB-3-1 tox | RORg inh | MCF10A rerep
COc1ccccc1C(=O)Nc1nc2ccc(S(C)(=O)=O)cc2s1 | 0% | 5.8µM* | -3% | i | 39% | ?
COC(=O)Nc1ccc(S(=O)(=O)NNC(=O)c2c(O)c3ccccc3[nH]c2=O)cc1 | 3% | i | ? | i | 21% | 21µM*
O=C(O)CCN1CC2([N+](=O)[O-])CC=C(OCCO)C([N+](=O)[O-])(C1)C2 (stereo not given) | -7% | i | 3.7µM* | i | 3% | 0%
CCOc1ccc(NC(=O)C2Cc3ccccc3N2C(=O)c2ccccc2)cc1 (stereo not given) | . | i | . | i | . | .
Cc1nn(-c2ccccc2)c(C)c1NC(=O)COc1ccc(C#N)cc1 | -4% | 18µM* | 4% | i | 19% | ?
CCCCOc1ccc(CC(=O)N(C)OC)cc1 | . | i | . | i | . | .
Cc1cc(-c2ccccc2)n[nH]1 | -17% | i | -18% | i | -4% | 0.65µM*
CCCCOc1ccc(C(=O)Nc2ccncc2)cc1 | 7.9µM* | ? | -3% | i | ? | ?
Cc1ccc(C)c(NS(=O)(=O)c2cc(C(=O)Nc3cccc(N(C)S(C)(=O)=O)c3)ccc2C)c1 | -5% | ? | -1% | ? | 42% | ?
Cc1ccc(-n2ncc3c(NCCc4ccccc4)ncnc32)cc1C | . | i | . | i | . | .
Cc1ccc2[nH]c(CSc3nnc(COc4ccccc4C)n3C)cc(=O)c2c1 | . | i | . | ? | . | .
O=C(O)CCc1ccc(-c2ccc(Br)cc2)o1 | ? | i | 5.8µM* | i | ? | ?
COc1ccccc1CNC(=O)CSc1nn2c(=O)c(C(C)(C)C)nnc2s1 | ? | ? | -48% | i | 10µM* | 9%
CC(C)S(=O)(=O)NC(=O)C1(C)CCN1C(=O)Cc1ccccc1 (stereo not given) | . | i | . | i | . | .
O=C(COc1ncnc2ccccc12)NC1CCS(=O)(=O)C1 (stereo not given) | -1% | ? | 3% | i | 2% | -1%
CCc1c(C)sc(NC(=S)Nc2nc(C)cc(C)n2)c1C(=O)OC | 7% | ? | -1% | i | -40% | 15%
NNC(=S)NC1CCCCC1 | 7.1µM* | i | -2% | i | 2.8µM* | -6%
COC(=O)c1c(N)[nH]c(C(=O)c2ccccc2)c1-c1ccccc1Br | . | ? | . | i | . | .
CC1=C(C(=O)OCc2ccccc2)C(c2ccc3ccccc3c2)NC(=O)N1CCCCCC(=O)O (stereo not given) | -1% | i | ? | i | 7.9µM* | -23%
COc1ccc(C(=O)Nc2ccc(-c3nc4ccccc4[nH]3)cc2)cc1OC | . | ? | . | i | . | .
NS(=O)(=O)c1cccc(NC(=O)c2cc3ccccc3o2)c1 | -17% | i | 18µM* | i | -27% | 5%
COCc1cc(=O)n2[nH]cc(-c3ccsc3)c2n1 | ? | i | 0% | i | 16µM* | ?
CC(=O)Nc1nc2ccccc2n1CCN1CCOCC1 | -12% | i | 13% | i | ? | 4%
O=C(NCC(=O)N1CCCCCC1)c1ccc(OC(F)F)cc1 | 7% | i | -5% | i | 20% | 0%
O=C1[C@H](Cc2ccccc2)NCCCC[C@@H](c2ccc(Cl)cc2)N1Cc1ccc(Cl)cc1 | . | ? | ? | 12µM*! | . | ?
SMILES | Gal4-VP16 FLuc | KB-V1 MDR tox | SW480 rerep | KB-3-1 tox | RORg inh | MCF10A rerep
CCc1c(C)c2cc(Cl)c(O)c(CN3CCCC3)c2oc1=O | 5% | i | 21µM* | i | 1% | ?
CCOC(=O)c1c(C)c(-c2ccccc2)n(CC(=O)NC2CCCCC2)c1C | . | i | . | i | . | .
N#Cc1c(N2CCOCC2)nsc1-c1ccccc1 | -9% | ? | -27% | 10µM* | 26% | -3%
COc1cc2c(cc1NC(=S)NC(=O)/C=C/c1ccc(OC)c(OC)c1)oc1ccccc12 | -2% | i | 7% | i | -15% | 21%
COc1ccccc1NC(=S)NC(=O)CCCOc1ccc(Cl)cc1Cl | 16µM* | i | ? | i | 10µM* | ?
COc1cccc(-n2c(CN3CCN(c4cccc(C)c4)C(C)C3)nc3ccc([N+](=O)[O-])cc3c2=O)c1 (stereo not given) | 2% | i | 2% | i | -2%[10 µM] | 12%
CO/N=C\CC(=O)Nc1ccc(F)cc1 | -4% | i | 1% | i | -13% | -2%
Cc1ccc2nc(-c3cc(N)cc(N)c3)oc2c1 | ? | i | -8% | i | 2.8µM* | 8%
CC[C@H]1C2=C3C(CC[C@H]4C(OCc5ccc(F)cc5C(F)(F)F)OC[C@](C)([C@@H]34)N(C(=O)OC(C)(C)C)C2)C(COC(C)=O)C1COC(C)=O (stereo not given in full) | 7% | . | . | . | -2% | .
S=c1[nH]nc(-c2ccccn2)n1/N=C/c1ccc(-c2ccccc2Br)o1 | 0% | i | -15% | ? | 10µM* | ?
C/C(=N\Nc1ncc(Cl)cc1Cl)c1ccc(C#N)cc1 | 1% | ? | 9% | i | ? | 12%
CCOc1ccc(NS(=O)(=O)c2cccc(C(=O)N3CCN(C/C=C/c4ccccc4)CC3)c2)cc1 | . | 6.5µM* | 5% | 18µM* | . | ?
Cc1nn(-c2ccccc2)c(Cl)c1/C=C1/C(=N)N2N=C(C(C)C)SC2=NC1=O | -18% | i | 2% | i | 16% | 10%
CCN(CC(=O)Nc1cc(OC)ccc1OC)Cc1nc2ccccc2c(=O)[nH]1 | -7% | ? | 1% | i | 20µM* | 1%
Cc1ccc(C)c(Oc2ncnc(N)c2[N+](=O)[O-])c1 | 4% | i | -1% | i | 16% | 5%
Cc1cc2oc(=O)cc(CSc3nc(N)cc(N)n3)c2cc1C(C)C | 17% | i | -1%[9.22 µM] | i | 14% | 9%
O=[N+]([O-])c1ccc(COc2ccc(-c3[nH]ncc3-c3ccccc3)c(O)c2)cc1 | 5.6µM* | ? | . | ? | 7.1µM* | ?
C/C(=N\NC(=O)Cc1ccccc1)c1ccc(Br)s1 | 2% | i | -2% | i | -18% | 6%
Cc1ccc(N/N=C(\C#N)C(N)=S)cc1C | ? | ? | 20% | i | 2.8µM* | ?
CC(C)(C)C1CCC(=NNC(=O)C(=O)NCc2cccnc2)CC1 (stereo not given) | -3% | ? | -5% | i | -20% | -1%
